The values that follow come from PubChem BioAssay AID651965 (National Center for Advancing Translational Sciences (NCATS), 2013).

Screen size: about 340,000 compounds; about 6,400 (1.9%) were called active. Not shown: some 4% with an inconclusive outcome. Calls follow the shape of the dose curve; as a rule, active = well fitted falling curve with a large enough effect; inconclusive = small, poorly fitted or top-dose-only effect; inactive = no such curve, though single readings can be large or run the other way. Shown is part of a subset that was picked to be rich in actives. A call without a number means that no potency is given here.
Potency is read from the fitted curve at half-maximal effect.

Chain of ATP-dependent Clp protease proteolytic subunit (Bacillus subtilis (strain 168)) (P80244 whole entry, looked up): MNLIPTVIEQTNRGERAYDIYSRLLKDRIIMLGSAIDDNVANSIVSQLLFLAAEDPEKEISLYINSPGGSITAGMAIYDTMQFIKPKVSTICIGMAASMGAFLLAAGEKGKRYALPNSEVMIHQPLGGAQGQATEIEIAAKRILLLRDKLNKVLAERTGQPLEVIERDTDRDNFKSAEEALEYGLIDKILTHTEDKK

This test deals with ATP-dependent Clp protease proteolytic subunit (Bacillus subtilis (strain 168)) (UniProt P80244). The test is described as follows: qHTS Assay for Activators of ClpP. Also: the source files actives as falling curves though it sought activators and does not explain the sign; nearly all actives have a fitted effect of over 65% in size. The following applies: purified B. subtilis ClpP, FRET peptide cleavage, 20 min; series mostly up to 57.5 µM. In outline:
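Buffer: 100 mM Tris/HCl pH8, 100 mM KCl, 0.05% low protease BSA, 2.5% glycerol, 0.01% Tween-20. ClpP 10 microg/mL final; 20 min RT; delta FRET normalized to ADEP and DMSO controls.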
Background: In qHTS, concentration-response curves come from the screen itself.
As for `CC1(C)CC(=O)C2=C(C1)Nc1cc(C(=O)c3ccccc3)ccc1NC2c1ccccn1` (stereo unspecified), the Potency result is “inactive”. For `Cc1ccc(-c2nc3ccccn3c2Nc2ccc(F)cc2)o1`, the Potency result is “inactive”. For the compound `CC(=O)Nc1cccc(C(=O)OCC(=O)c2ccc3c(c2)OCO3)c1`, the Potency was 12.6 µM (active). For the compound `COCCNc1ncnc2c1c(-c1ccccc1)cn2-c1ccc(C)c(Cl)c1`, the Potency entry was “inactive”.

For `CN(C)C1=C2C=CC=CC2/C(=C2/C=Cc3ccccc32)C=C1` (stereo unspecified), the Potency result is “inactive”. Regarding `COc1cccc(CNC(=O)CSc2c3c(nc4cc(Cl)ccc24)CCCC3)c1`, the Potency result is “inactive”.

Take `CN(Cc1ccccc1)C(=O)c1cc2c(=O)n(C)c3ccccc3c2s1`: the Potency entry is “inactive”. In the case of `CCC(=O)Nc1ccc(C)cc1-c1nc2ccccc2n(Cc2ccccc2)c1=O`, the Potency result is “inactive”. In the case of `CCOC(=O)CC(=O)CSc1nc(-c2ccccc2)cc(-c2ccc(Cl)cc2)c1C#N` it was “inactive”; in that of `CCN(CC)CCNC(=O)CCCCCn1c(=O)[nH]c2cc(C(=O)OC)ccc2c1=O`, 28.2 µM (active); in that of `COc1cc(N)c(Cl)cc1C(=O)OCC(=O)c1ccc2c(c1)NC(=O)CO2`, 14.1 µM (active). With `COCCCn1c(C(=O)NC2CCCCC2)cc2c(=O)n3cccc(C)c3nc21`, the Potency result is “inactive”. Take `CCCCCCCCN1C(=O)[C@H](CC(=O)NCc2cccc3ccccc23)C[C@@]2(C(=O)OC)CCCCC=C12`: the Potency entry was “inactive”. In the case of `CCOC(=O)c1cc2cc3ccccc3cc2oc1=O`, the Potency entry was “inactive”. As to `COC(=O)[C@@]12C[C@@H](CC(=O)NCc3cccc(C(F)(F)F)c3)C(=O)N(Cc3ccco3)C1=CCC(C)(C)C2`, the Potency entry was “inactive”. On to `CNCCCOc1cc2nc(N3CCCN(C)CC3)nc(NC3CCN(C)CC3)c2cc1OC`, for which the Potency result was “inactive”. In the case of `COc1ccc(NC(=O)CN(C)C(=O)c2cc(-c3ccc(C)o3)nc3ccccc23)cc1` it was 25.1 µM (active); in that of `Cc1ccc(-c2cnc(C(O)c3cccc(C)c3C)[nH]2)cc1` (stereo unspecified), “inactive”.

For the compound `C=CCC[C@@H](CCCCC)OC(=O)/C=C/[C@@H](O)[C@H](O)C[C@H](O)CC=C`, the Potency result was “inactive”.

For `COc1ccc2[nH]c3c(=O)n(Cc4ccco4)cnc3c2c1`, the Potency was 25.1 µM (active). As to `Cc1cc(OCC(=O)NCC(O)c2ccccc2)c2c(C)c(C)c(=O)oc2c1` (stereo unspecified), the Potency result was “inactive”. As to `COc1ccc2c(c1OC)C(=O)N(c1ncn[nH]1)C2`, the Potency is 28.2 µM (active). For `CCOC(=O)CN1CCC(c2ccccc2)CC1`, the Potency entry was “inactive”. Turning to `CCOC(=O)C1=C(C)c2ccccc2OC1(C)C(=O)OCC` (stereo unspecified), the Potency entry is “inactive”. `COc1ccc(CCNc2cc(C)nc3c(-c4ccc(Cl)cc4)c(C)nn23)cc1OC`: the Potency is 28.2 µM (active). In the case of `O=c1[nH]cnc2c1c(-c1ccccc1)cn2-c1ccc(F)cc1` it was “inactive”; in that of `Cc1cc(C)cc(OCC(=O)NNC(=O)c2cc3ccccc3oc2=O)c1`, “inactive”; in that of `COCCNC(=O)C1(C)CCCN(Cc2cccc(F)c2)C1` (stereo unspecified), “inactive”. `COc1ccccc1-c1cc(NC(C)=O)c2ncc(-c3ccc(F)cc3)n2c1`: the Potency result is “inactive”. As to `CCc1nc2c(OCCOc3ccccc3)cccn2c1N(C)C(=O)c1ccccc1F`, the Potency result was “inactive”. Regarding `CN(CC(=O)O)C(=O)c1ccccc1`, the Potency entry is “inactive”. With `O=C(COC(=O)c1ncc(Cl)c(Cl)c1Cl)NNC(=O)c1ccccc1`, the Potency entry is “inactive”. For the compound `COc1ccc(CCNC(=O)c2ccc3c(c2)sc2nc(-c4ccc(C)cc4)cn23)cc1OC`, the Potency is 3.16 µM (active). Consider `CCOC(=O)[C@]12CCCC=C1N(CCC1=CCCCC1)C(=O)[C@H](CC(=O)N1CCN(C(=O)c3ccco3)CC1)C2`, for which the Potency result is “inactive”. Take `COc1ccc(CCNC(=O)c2c(C)nn(-c3ccccc3)c2Cl)cc1`: the Potency entry is “inactive”. As for `CC(C)C(=O)N1CCN(c2nc(-c3ccccc3)c3c(c2C#N)CC(C)(C)OC3)CC1`, the Potency is 28.2 µM (active). With `COc1ccc(C=C2CCC3C(CCCC34OCCO4)C2=O)cc1` (stereo unspecified), the Potency entry is “inactive”. In the case of `CC(C)(C)C(=O)Nc1cccc(-c2ccc[nH]2)n1` it was 12.6 µM (active); in that of `CC(C)Oc1ccc(CN2CCC2(C)C(=O)NCc2ccc(C(F)(F)F)cc2)cc1` (stereo unspecified), “inactive”.

For the compound `CCCCN(C=O)c1c(CC)nc2c(OCc3ccccc3C(=O)OC)cccn12`, the Potency result is “inactive”.

Take `c1ccc(-c2c[nH]c(-c3ccccc3)c2)cc1`: the Potency is 20 µM (active). In the case of `C[C@@H]1CC2=C(C(=O)OC(C)(C)O2)[C@@H](C2CC2)O1` it was “inactive”; in that of `CC1=C2C(=O)OC(c3ccoc3)C2(C)CCC1` (stereo unspecified), 25.1 µM (active); in that of `COc1ccc(CCNC(=O)CSc2nc(C)nc3c2oc2ccccc23)cc1OC`, “inactive”. In the case of `CCCc1cc(=O)oc2c(C)c(OCC(=O)Nc3ccccn3)ccc12` it was “inactive”; in that of `Cc1ccc(-c2ccc(=O)n(Cc3ccc(F)cc3Cl)n2)cc1`, “inactive”.

Turning to `CCC(C)(C)NC(=O)C(c1cccn1C)N(Cc1ccc(C)cc1)C(=O)Cn1nnc2ccccc21` (stereo unspecified), the Potency is 31.6 µM (active). As to `COc1cccc(C(=O)Nc2ccc(NC(=O)c3ccco3)cn2)c1`, the Potency was 14.1 µM (active).

With `O=C(C[C@H]1C[C@H]2c3cc(NS(=O)(=O)c4ccc(F)cc4)ccc3O[C@H]2[C@H](CO)O1)NCc1cc(F)ccc1F`, the Potency result was “inactive”.

Regarding `Cc1nc(C(=O)NCc2ccccc2)sc1C1(C)CC(c2cccnc2)=NO1` (stereo unspecified), the Potency result is “inactive”. Regarding `COc1ccc(C(=O)NC(C)CCc2ccccc2)c(OC)c1` (stereo unspecified), the Potency result is “inactive”. For `CC1(C)Cc2cccc(OCC(=O)NCc3ccccc3)c2O1`, the Potency result was “inactive”. As to `CC1(C(=O)NCc2ccccc2)CSCC(=O)N1CCCn1ccnc1` (stereo unspecified), the Potency entry is “inactive”.

Regarding `CC(C)Cc1ccc(-c2cc3nc(NCc4cccc(Cl)c4)ccn3n2)cc1`, the Potency result was “inactive”. For `Cc1noc(C)c1S(=O)(=O)N(C)C[C@H]1OCCCC[C@@H](C)Oc2ccc(NC(=O)CCCN(C)C)cc2C(=O)N([C@H](C)CO)C[C@@H]1C` the value was “inactive”; for `CC(C)C1C(=O)N(Cc2cn(CCC3OCCO3)nn2)CCS(=O)(=O)N1Cc1ccc(-c2ccccc2C(F)(F)F)cc1` (stereo unspecified), “inactive”. For the compound `N=c1oc2ccccc2cc1C(=O)NCc1ccccc1`, the Potency entry was “inactive”.

For `COc1cccc2c(O)cc(=O)n(C)c12`, the Potency is 35.5 µM (active). Regarding `CCN(CC(=O)Nc1ccccc1OC)C(=O)CC1CC2CCC1C2` (stereo unspecified), the Potency is 35.5 µM (active). In the case of `O=C1Nc2ccccc2NC(c2ccc3c(c2)OCO3)=C1N(Cc1ccc(F)cc1)C(=O)c1ccco1` it was “inactive”.

In the case of `Cc1cccc(CN2Cc3cccc4c3[C@H](C=CC4)CC2=S)c1`, the Potency entry was “inactive”. For `COc1ccc(CNC(=O)c2cc3cccc(OC)c3oc2=O)cc1`, the Potency result is “inactive”. `C[C@H]1CN([C@@H](C)CO)C(=O)CCCn2nncc2CO[C@@H]1CN(C)Cc1ccc(Oc2ccccc2)cc1`: the Potency result is “inactive”. On to `CCc1ccc(NC(=O)c2cc3c(=O)n(Cc4cccnc4)ccc3nc2C)cc1`, for which the Potency result is “inactive”. Regarding `Cc1ccc(S(=O)(=O)NNC(=O)Nc2cccc3ccccc23)cc1`, the Potency is 14.1 µM (active). Consider `CC1(C)Cc2c(sc(NC(=O)C(=O)N3CCOCC3)c2C#N)CO1`, for which the Potency result was “inactive”. As to `COC(=O)Cc1c(C)c2ccc(OCC(=O)NCc3ccc4c(c3)OCO4)cc2oc1=O`, the Potency is 31.6 µM (active).

Take `O=C(CN1C(=O)c2cccc3cccc(c23)C1=O)N1CCCCC1`: the Potency is 14.1 µM (active). As for `CN(C)c1ccc(-c2nnc(-c3cccnc3)o2)cc1`, the Potency entry was “inactive”.

For the compound `COC(=O)c1ccc2nc(-c3ccc(C)cc3)c(Cc3ccc(OC)cc3C)n2c1`, the Potency result was “inactive”. As for `COc1cccc(OCc2cc(/C=N/NC(=O)c3nc(Cl)c(Cl)c(N)c3Cl)ccc2OC)c1`, the Potency entry was “inactive”. In the case of `CCOc1ccc(CNC(=O)C2CCC(=O)N2C2CCCC2)cc1OC` (stereo unspecified) it was “inactive”; in that of `Cc1ccc(C(=O)NC(=S)NCCN2CCOCC2)cc1`, 28.2 µM (active); in that of `COc1ccc(Cl)cc1-c1cc(C(=O)Nc2cc(OC)c(OC)c(OC)c2)[nH]n1`, “inactive”. With `COc1ccc(CCNC(=O)CSc2nnc3ccc(-c4ccncc4)nn23)cc1`, the Potency entry is “inactive”. For `CSc1ccc(CN2CCC2(C)C(=O)Nc2ccc(C)c(O)c2)cc1` (stereo unspecified), the Potency entry is “inactive”. Turning to `CCCc1ccc(S(=O)(=O)N2CCN(C(=O)c3cc(C)on3)CC2)cc1`, the Potency entry was “inactive”.

On to `Cc1ccc(-c2nn(-c3ccccc3)cc2CN(Cc2ccccc2)C(=O)CCC(=O)O)o1`, for which the Potency was 22.4 µM (active). For the compound `COc1cc(/C=C/C(=O)O)cc(S(=O)(=O)Nc2ccccc2SC)c1OC`, the Potency entry was “inactive”.

Consider `O=S1(=O)CC(N2CCN(Cc3ccccc3F)CC2)CN1Cc1cn(Cc2ccccc2)nn1` (stereo unspecified), for which the Potency entry is “inactive”. Consider `CCc1nc(Nc2ccc(NC(C)=O)cc2)c2oc3ccccc3c2n1`, for which the Potency result was “inactive”.

`Cc1ccc(C(=O)NC(=S)NCc2cccnc2)cc1`: the Potency entry was “inactive”.

As to `Cc1ccccc1CN1CCN(CC(=O)NCc2ccccn2)C1=O`, the Potency entry is “inactive”. Turning to `COCCNC(=O)c1cc2c(Br)ccc(Br)c2nc1N`, the Potency entry is “inactive”. For the compound `Cc1ccccc1OCC(=O)Nc1ccc(S(=O)(=O)N2CCOCC2)cc1`, the Potency result is “inactive”.

Consider `Cc1ccc(-c2nc(SCc3ccc(Br)cc3)n3[nH]c(=O)cc3n2)cc1`, for which the Potency entry is “inactive”. `CCCCc1c(-c2ccc(Cl)cc2)ncn1CCc1ccccc1OC`: the Potency entry is “inactive”. In the case of `CCn1c(=O)c2cc(C(=O)Nc3cccc(C(C)=O)c3)sc2c2ccccc21` it was “inactive”; in that of `CCCNC(=O)c1cc(C2CCCN(C(=O)c3ccc4c(c3)CCO4)C2)on1` (stereo unspecified), “inactive”. In the case of `CCc1ccc(C2C(C(=O)Nc3ccccc3)=C(C)Nc3c(C(=O)Nc4ccc(C)cc4)cnn32)cc1` (stereo unspecified) it was 31.6 µM (active); in that of `CCc1ccc([C@@H]2CC(=O)[C@@H]3CN(S(=O)(=O)c4ccc(C)cc4)[C@H](c4ccc(Cl)cc4)C[C@@H]3N2S(=O)(=O)c2ccc(C)cc2)cc1`, “inactive”.

Regarding `O=C(Nc1ccc(NC(=O)c2cccs2)cn1)c1ccco1`, the Potency result is “inactive”. Take `C=C(C)CSc1nc(N)c2c3c(sc2n1)CCC3`: the Potency is 12.6 µM (active). Turning to `CC(C)C(=O)N1CCC2(CC1)Oc1ccc(F)cc1C(=O)C21CC(c2ccccc2)=NO1` (stereo unspecified), the Potency result was “inactive”. With `CN(CC(=O)NCCc1ccccn1)S(=O)(=O)c1ccc(Cl)cc1`, the Potency entry was “inactive”. Regarding `CCC(=O)N(CCc1ccccc1)Cc1cc2cc(C)ccc2[nH]c1=O`, the Potency entry is “inactive”. Consider `CN(C)Cc1cn(-c2ccccc2)nc1-c1ccccc1`, for which the Potency entry is “inactive”.

As to `COC(=O)c1[nH]c2ccccc2c1NC(=O)CN1CCCc2ccccc21`, the Potency result is “inactive”.

In the case of `CN(C)c1ccc(/C=C/C=C/c2ccnc3ccccc23)cc1`, the Potency result is “inactive”. Turning to `CCCNC(=O)C1(C)CCN1C(=O)C1(c2ccccc2)CC1` (stereo unspecified), the Potency entry is “inactive”. For `O=C(c1cccs1)N1C[C@H](n2cc(C3CC3)nn2)[C@@H](O)C[C@@H]1c1ccccc1` the value was “inactive”.
